Laboratory results published in the supplement of paper PMC6555819.

Legend:
Assay in all cases: PBM binding z-score (relative to random genomic background probes); higher = stronger binding; sequences stand for … in GC…GCGATTGACAGCGTAGAATGAAGG
[1] = tested on: RARb homodimer (NR concentration 270 nM)
How it was run: (§1)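 Antibodies against each partner of ligand-free nuclear receptor dimers (one per run) detected binding on custom Agilent 4×180K protein-binding microarrays after 1 h incubation. The double-stranded probes had 34-nt variable regions carrying direct-repeat seeds, single-nucleotide variants, half-site ablations and random human genomic background sequences. Binding z-scores, from regression-normalized fluorescence, use the random background probes as reference.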

[2] = tested on: RARg:RXRa (NR concentration 270 nM, RXRa partner concentration 90 nM)
How it was run: as §1

[3] = tested on: RARg homodimer (NR concentration 270 nM)
How it was run: as §1

[4] = tested on: RXRa DBDmut IVT, anti-RXR (DBD mutation: RXRa K156A/R161A, NR concentration 90 nM)
How it was run: as §1

[5] = tested on: RXRa homodimer (NR concentration 180 nM)
How it was run: as §1

[6] = tested on: THRa:RXRa (NR concentration 90 nM, RXRa partner concentration 90 nM)
How it was run: as §1

[7] = tested on: THRa homodimer (NR concentration 90 nM)
How it was run: as §1

[8] = tested on: VDR homodimer (NR concentration 270 nM)
How it was run: as §1

Row | Sequence | PBM binding z-score [1] | PBM binding z-score [2] | PBM binding z-score [3] | PBM binding z-score [4] | PBM binding z-score [5] | PBM binding z-score [6] | PBM binding z-score [7] | PBM binding z-score [8]
1 | AGAATGAGGTTATACGTAGATCAGGGAGGAAAGT | 0.93 | 1.79 | 1.27 | 1.87 | 2.27 | 2.24 | 0.817 | 1.09
2 | ATCGAAAGTTCGAGGTGAGTATAGAGAAAGGGAA | 1.28 | 1.69 | 2.19 | 1.85 | 1.41 | 1.7 | 0.158 | 1.09
3 | AATACAGGGTCAGCGTAGGCCAGAGTACGCACAG | 3.36 | 4.93 | 4.67 | 1.69 | 4.84 | 3.98 | 0.9 | 1.65
4 | GCTAGCAGGCCCTTTGGGTCACTCAATGACGGGC | 1.29 | 0.49 | 0.718 | -0.714 | 0.498 | 1.67 | 0.25 | -0.37
5 | TCTTGTAGATCAACAGGTTAAGAAAGCTGGCCAA | 0.358 | 0.2 | -0.172 | 0.696 | 0.726 | 0.203 | -0.285 | -0.285
6 | ACTTACGGGTCAACGCGGTTATAGCACGCGTATA | 3.18 | 5.42 | 5.07 | 1.88 | 5.68 | 2.97 | 0.345 | 1.45
7 | TCGAGTAGGCTAGTCGGGGCATTCAGCCAACATA | -0.562 | -0.554 | -0.738 | -0.313 | -0.347 | -0.266 | -0.771 | -0.582
8 | GGTCGGAGGACAAGGTCAGAGCTTTGTCCGTAGA | 3.33 | 3.31 | 4.24 | 0.467 | 2.46 | 3.12 | 1.85 | 0.993
9 | AGAATGAGGTTATTAAGATGAGGGAATTGCGGTC | 0.734 | 1.15 | 0.922 | 1.9 | 1.87 | 2.08 | 0.746 | 1.16
10 | CCGACTGGGGCAAGGTTACGATAACGCACAGCCA | 1.22 | 1.18 | 1.56 | -0.192 | 1.47 | 1.28 | 0.056 | -0.241
11 | CTCGAAAAGTCGGTTGAGGTGAGTATACGGATAA | 0.0667 | 0.446 | 0.172 | -0.0991 | 0.212 | 3.57 | 1.15 | -0.144
12 | GGAACGAGGGCAAAGTTGACAGCATCTGTCGACG | 1.58 | 2.77 | 2.16 | 2.56 | 2.76 | 1.67 | -0.266 | 1.24
13 | CATACAGGGTCAGCTGGGCCAGAGTAGGGACGGC | 3.31 | 4.6 | 4.97 | 1.48 | 4.64 | 3.12 | 0.678 | 1.18
14 | TCTATTAATTGAAGGGCAACCGACGAGTCCGTTT | 1.05 | 0.656 | 0.454 | 1.24 | 0.717 | 0.258 | 0.559 | 2.19
15 | CCAGCCAGGTGAGAAGGTAACTCAGCCTCGATTA | 0.235 | 0.0253 | 0.00676 | -0.801 | 0.0434 | 0.621 | 0.306 | -0.441
16 | GATGCAGGGTCAGCTAGAGGCCAGAGTATGGAAA | 3.34 | 6.65 | 5.08 | 1.24 | 4.39 | 2.95 | 0.228 | 0.522
17 | CCTCGGAGGACAACAGGAGTTCAGAGCTGCCAGA | 1.91 | 1.7 | 1.9 | 0.979 | 0.335 | 1.17 | -0.102 | 2.95
18 | AGTCAAAGATCAGGACGAGGTAACGTAAAGCACG | -0.273 | 0.544 | 0.425 | -0.798 | 0.431 | 2.27 | 1.16 | -0.321
19 | CCTACTGGGCCAGTCAGAGGTCATTGATCATATG | 3.65 | 3.94 | 2.79 | 0.705 | 3.71 | 2.94 | 1.03 | 3.27

Row | Sequence | PBM binding z-score [1] | PBM binding z-score [2] | PBM binding z-score [3] | PBM binding z-score [4] | PBM binding z-score [5] | PBM binding z-score [6] | PBM binding z-score [7] | PBM binding z-score [8]
20 | ATATGTAGGTTAAGGGTCATTCGGGTTGGTTCGC | 3.7 | 4.87 | 3.3 | 2.32 | 6.11 | 3.39 | 1.95 | 5.4
21 | TAGCCTAGGTCATCCAGGGGCCAGTATAGAAAGC | 3.71 | 6.41 | 5.07 | 0.731 | 2.94 | 3.55 | 0.878 | 0.913
22 | ATCTCTAGGTAAAAGTTGAGTGAATCCCGAGGAT | 0.0614 | 0.517 | 0.653 | 0.044 | 0.435 | 0.387 | 0.0583 | -0.06
23 | CAAACTAGGTCAAGAGGTCAAAGTGCGCTTCCCG | 5.69 | 8.27 | 7.86 | 3.2 | 8.67 | 4.46 | 2.56 | 4.83
24 | CTTGAAAGGTCGGTTGAGGTGAGTATACGGATAA | 2.58 | 2.6 | 2.68 | 1.35 | 2.5 | 4.93 | 1.42 | 0.867
25 | TCTGGTAGATCAATAGAGGTTAAGAAAGTGCGCT | 1.43 | 0.787 | 0.391 | 0.698 | 1.48 | 2.22 | -0.138 | 0.435
26 | ACTAGTTGGTCAGCTGAGGTCCCACACAATTCGG | 0.808 | 0.425 | 0.578 | 0.281 | 0.206 | 2.75 | 0.564 | -0.00436
27 | AGAATTAGGTTAAGATCAGGGAAACAGAATACAT | 0.701 | 1.04 | 1.09 | -0.0806 | 0.853 | 1.35 | 0.656 | 0.432
28 | ATCTGTAGGTTAGCTGGGGTCATTCAGACTAGGC | 3.81 | 4.01 | 3.04 | 1.83 | 5.13 | 5.16 | 3.21 | 5.38
29 | TCTGCGAGGTCAGTTGGTCAGCTAACGAGCTGCC | 3.86 | 5 | 5.42 | 2.8 | 3.76 | 3.22 | 1.39 | 2.02
30 | GCTTGTAGATCAAGGCTAAGAAAGACTAAGCTAA | -0.854 | -0.533 | -0.429 | -0.427 | -0.497 | -0.5 | -1.37 | -0.708
31 | TCTCAGAGGACACGAAGGTCAGAGCTTTCCAGAG | 3.88 | 3.73 | 4.66 | 1.38 | 1.97 | 2.79 | 0.738 | 1.62
32 | CCTATTAGTTGACCATGAGGGCAACCGAAGCTCG | 2.22 | 1.32 | 1.16 | 0.831 | 0.812 | 2.11 | 1.79 | 1.43
33 | CGAACTAGATCATCCAGGACAGTGAATACATTGA | 0.254 | 0.0804 | 0.347 | 0.701 | -0.151 | 1.13 | 1.14 | 0.494
34 | GAAACAGGGTCAAGGCCAGAGTACGCGTATTGAT | 4.02 | 5.52 | 5.06 | 2.9 | 6.17 | 3.85 | 1.44 | 2.56
35 | ATCTATAGGTAACCAAGTTCAGTGAATGCCGAAC | 1.42 | 0.853 | 0.891 | 1.04 | 0.806 | 1.05 | 0.378 | 2.84
36 | TGAATGAGGTTATCAGATCAGGGAACGTTGCAAA | 0.317 | 1.62 | 1.06 | 0.731 | 1.99 | 2.02 | 0.233 | 0.273
37 | TAGCCTAGGTCATTGGGCCAGTTTAGTACGCATC | 2.94 | 3.74 | 3.68 | 1.46 | 2.81 | 3.03 | 1 | 1.46
38 | CCAGACAGGGGAGAAGGTAACTCAGCCTCGATTA | -0.0846 | -0.296 | -0.226 | 0.218 | -0.357 | -0.218 | -0.17 | -0.316

Row | Sequence | PBM binding z-score [1] | PBM binding z-score [2] | PBM binding z-score [3] | PBM binding z-score [4] | PBM binding z-score [5] | PBM binding z-score [6] | PBM binding z-score [7] | PBM binding z-score [8]
39 | GCATATAGGTAATACAAGGTGAAAGACCGATTGT | 0.665 | 0.88 | 0.835 | 0.075 | 0.929 | 4.12 | 0.583 | -0.0342
40 | ATCTCTAGGTAAAAGATCAGTGAATCCCGAGGAT | -0.353 | 0.381 | 0.48 | -0.342 | 0.281 | 0.298 | 0.125 | -0.0729
41 | ACAGACACGTGATGAAGGTAACTCAGGCTATCAT | -0.0735 | 0.142 | 0.316 | 0.207 | 0.38 | 0.724 | 0.228 | -0.42
42 | GATTGTAGATCAAGGTTAAGAAAGACTAAGCTAA | -0.213 | 0.14 | 0.339 | -0.224 | 0.781 | 0.867 | -0.616 | -0.0253
43 | ATATGTAGGTTACATCCGGGTTATTCAGGCTATG | 1.32 | 1.65 | 1.4 | 1.14 | 1.84 | 2.18 | 1.08 | 0.79
44 | ATAACAAGGTGATCGTGAGGTCGTTGATACTAAC | 1.58 | 2.43 | 1.23 | 0.955 | 1.76 | 3.48 | 2.31 | 2.78
45 | CGTCCAAGTTCAACTAAGGTAACGTAAAGCACGC | 2.73 | 3.63 | 3.97 | 4.54 | 2.79 | 5.06 | 2.45 | 4.43
46 | CTCGAAAGGTCGTGCTCAGGTGAGCATACCAAAC | 2.63 | 5.53 | 4.45 | 2.21 | 5.55 | 4.12 | 1.23 | 0.533
47 | CCGAGTAGGTTAGGGGGCATTCAGGCAACGGTGA | 2.12 | 2.21 | 1.79 | 1.54 | 2.03 | 2.4 | 1.37 | 2.8
48 | CCCACTGGGGCAGAAAGGTTACCATACCATCCGG | 2.2 | 1.52 | 1.63 | -1.65 | 1.6 | 1.01 | -0.221 | -0.41
49 | GCAGACAGGTGAAACGCAGGTACCTCAGGGTGGC | -0.353 | 0.0657 | 0.145 | -0.949 | 0.343 | 0.295 | -0.722 | -0.935
50 | AGAACGAGGGCAATGTGTTGATAGCACGGGTGGC | 1.23 | 1.16 | 1.44 | 1.74 | 0.945 | 0.861 | -0.000904 | 0.944
51 | GGAACGACGGCAAAGTTGATAGCATCTGTCGACG | -0.736 | -0.162 | -0.0781 | -0.543 | 0.157 | -0.802 | -1.24 | -0.637
52 | ATCTCTAGGTAACAAGTTCAGTTAAAGAGAGGAC | 1.9 | 1.37 | 1.45 | 0.748 | 0.837 | 1.73 | 1.16 | 2.34
53 | GTACAAAGGTGAATAGGTCGTTGATGAGTAGGCG | 3.11 | 4.37 | 2.79 | 0.47 | 3.43 | 1.72 | -0.0459 | 0.65
54 | AGAACGAGGGCAATGATTTGATAGCACGGGTGGC | 0.954 | 0.982 | 1.4 | 1.64 | 0.834 | 0.95 | 0.00137 | 0.721
55 | TGAATGAGGTTAAAGATCAGGGTACGTGGCGTCG | 1.27 | 2.36 | 1.42 | 1.41 | 3.5 | 2.78 | 0.878 | 1.25
56 | CAAACTAGGTCTCCGGAAGGTCAAAGTCCGCATG | 4.17 | 4.36 | 3.46 | 0.358 | 3.68 | 2.88 | 1.4 | 1.84
